Assay results reported in PubChem BioAssay (NCI).
This is part of a sample that, as a whole, favours compounds with a hit. Of some 79,000 tested, about 15% had one in any assay. Values without a mark were called inactive. The source made the active and inactive calls. Cut-off read from the data, not from the text of the source: active = growth inhibition above about 70%; inactive = the rest.

test: NCI Yeast Anticancer Drug Screen. Data for the mgt1 strain (AID 153); details: S. cerevisiae mgt1 mutant growth inhibition; at 33.0 µM; stronger effect = higher value
Procedure, shortened: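 After exposure of the mgt1 yeast mutant to compound, growth was measured and reported as inhibition compared with vehicle controls.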

Question: With Cc1cccc2c(C(O)CBr)cc(-c3ccc(Cl)cc3)nc12 (stereo not given) as the compound, how does the growth inhibition read?
Answer: The growth inhibition was 97% (active).

Question: Which growth inhibition does the source give for CN(C)C[C@H]1CC[C@@H](CN(C)C)C1=O here?
Answer: The growth inhibition was 30%.

Question: Which growth inhibition does the source give for CC1=C(SCCO)C(=O)c2ccccc2C1=O here?
Answer: Its growth inhibition is -10%.

Question: Which growth inhibition does the source give for COC(=O)CCNc1c2ccccc2nc2cccc([N+](=O)[O-])c12 here?
Answer: Its growth inhibition is 97% (active).

Question: Which growth inhibition does the source give for CC(/C=C/c1ccc2c(c1)OCO2)[N+](=O)[O-] (stereo not given) here?
Answer: The growth inhibition was 99% (active).

Question: Which growth inhibition does the source give for COC(=O)C1=C(C)NC(C)=C(C(=O)OCCCN2CCC(c3ccccc3)(c3ccccc3)CC2)C1c1cccc([N+](=O)[O-])c1 (stereo not given) here?
Answer: Its growth inhibition is 98% (active).

Question: With CCOC(=O)c1cnc2c(C(F)(F)F)cccc2c1N=[N+]=[N-] as the compound, how does the growth inhibition read?
Answer: The growth inhibition was 52%.

Question: Which growth inhibition does the source give for O=[N+]([O-])c1cc2no[n+]([O-])c2cc1N1CCCCC1 here?
Answer: The growth inhibition was 98% (active).

Question: With COC(=O)c1ccc(NCC2=CC(=O)C=CC2=O)cc1O as the compound, how does the growth inhibition read?
Answer: The growth inhibition was 97% (active).

Question: With CCCCCCCCNC(=O)C1=C(C)NC(C)=C(C(=O)NCCCCCCCC)C1 as the compound, how does the growth inhibition read?
Answer: The growth inhibition was -13%.

Question: For S=C(Nc1ccc(Cl)c(Cl)c1)SCc1ccc2c(c1)OCO2, which growth inhibition is on record?
Answer: The growth inhibition was 99% (active).

Question: For O=S(=O)(CCCl)c1ccccc1Cl, which growth inhibition is on record?
Answer: The growth inhibition was 96% (active).

Question: With Nc1ccccc1CC(O)C(=O)O (stereo not given) as the compound, how does the growth inhibition read?
Answer: Its growth inhibition is 74% (active).

Question: With CN(C)c1ccc(Sc2ccc3nc(N)nc(N)c3c2)cc1 as the compound, how does the growth inhibition read?
Answer: Its growth inhibition is -11%.

Question: Which growth inhibition does the source give for CC(C)C1=CCC2C(=C1)CCC1C(C)(C(=O)O)CCCC21C (stereo not given) (tested in a mixture with another compound) here?
Answer: The growth inhibition was 15%.

Question: For Cc1ccc(S(=O)(=O)Oc2cc(Cl)c(Cl)cc2Cl)cc1, which growth inhibition is on record?
Answer: The growth inhibition was -9%.

Question: With CSC(=S)Nc1cc(C)ccn1 as the compound, how does the growth inhibition read?
Answer: The growth inhibition was 23%.

Question: With CC(C)c1cc(C(C)C)c(O)c(C([O-])[O-])c1.CC(C)c1cc(C(C)C)c(O)c(C([O-])[O-])c1.CC(C)c1cc(C(C)C)c(O)c(C([OH2+])[OH2+])c1.CC(C)c1cc(C(C)C)c(O)c(C([OH2+])[OH2+])c1.[Cu+2].[Cu+2].[OH3+].[OH3+] as the compound, how does the growth inhibition read?
Answer: The growth inhibition was 56%.

Question: For Cc1cc(I)ccc1N, which growth inhibition is on record?
Answer: The growth inhibition was 93% (active).

Question: Which growth inhibition does the source give for CC(Br)C(=O)c1ccc2cc(Br)c3ccccc3c2c1 (stereo not given) here?
Answer: Its growth inhibition is 2%.

Question: With O=C(Nc1ccccc1)OCCc1ccc(Cl)c(Cl)c1 as the compound, how does the growth inhibition read?
Answer: The growth inhibition was 14%.

Question: With O=Cc1cccc2ccc3ccccc3c12 as the compound, how does the growth inhibition read?
Answer: The growth inhibition was 32%.

Question: Which growth inhibition does the source give for O=[N+]([O-])CC(SCc1ccccc1)c1ccc2c(c1)OCO2 (stereo not given) here?
Answer: The growth inhibition was 97% (active).

Question: Which growth inhibition does the source give for CC1(Cl)CC(O)C2(CC1Br)C1(C)OC1C1OC1(Br)C2(C)C (stereo not given) here?
Answer: The growth inhibition was 74% (active).

Question: With Cc1cc(O)cc(O)c1N=Nc1ccc([N+](=O)[O-])cc1 as the compound, how does the growth inhibition read?
Answer: The growth inhibition was 59%.

Question: For CCCCCCCCCCCCCC[N+](C)(CC(=O)[O-])Cc1ccccc1 (stereo not given), which growth inhibition is on record?
Answer: Its growth inhibition is 99% (active).

Question: With CC1=NN(c2cccc(Cl)c2)C(=O)C1 as the compound, how does the growth inhibition read?
Answer: Its growth inhibition is 8%.

Question: With CC(=O)OCc1ccc(O)c(C=O)c1 as the compound, how does the growth inhibition read?
Answer: Its growth inhibition is 6%.

Question: With Cc1ccc2ccc3cccc4ccc1c2c34 as the compound, how does the growth inhibition read?
Answer: The growth inhibition was -3%.

Question: With Cc1nc(-[n+]2nc(-c3ccncc3)nn2-c2ccccc2)sc1C as the compound, how does the growth inhibition read?
Answer: Its growth inhibition is 54%.

Question: For C(CCSC1=NCCN1)CSC1=NCCN1 (tested in a mixture with another compound), which growth inhibition is on record?
Answer: The growth inhibition was 99% (active).

Question: With CCCCCCCCCCC(=O)Cl as the compound, how does the growth inhibition read?
Answer: The growth inhibition was -32%.

Question: For COC1C=COC2(C)Oc3c(C)c(O)c4c(c3C2=O)/C(=N/C2CCC(O)OC2C)C=C(NC(=O)/C(C)=C\C(=O)C2CC2C(O)C(C)C(O)C(C)C(OC(C)=O)C1C)C4=O (stereo not given), which growth inhibition is on record?
Answer: The growth inhibition was 29%.

Question: For S=c1[nH]nc(Nc2ccc(Cl)cc2)s1, which growth inhibition is on record?
Answer: Its growth inhibition is -8%.

Question: With O=C1CSC(/C=C/c2ccccc2)N1c1ccc(-c2ccc(-n3c(-c4ccccc4)nc4ccccc4c3=O)cc2)cc1 (stereo not given) as the compound, how does the growth inhibition read?
Answer: Its growth inhibition is 19%.

Question: With O=C1C=CC(=O)N1c1ccc2c(c1)Cc1cc(NC(=O)C(F)(F)F)ccc1-2 as the compound, how does the growth inhibition read?
Answer: The growth inhibition was 57%.

Question: With Brc1ccc(-c2cc3c(cc2C2SCCS2)OCO3)cc1 as the compound, how does the growth inhibition read?
Answer: The growth inhibition was -6%.

Question: For Oc1ccc2ccccc2c1C(c1ccc(Cl)cc1)c1c(O)ccc2ccccc12, which growth inhibition is on record?
Answer: Its growth inhibition is 43%.

Question: With C[CH2][Sn]([CH2]C)([O]C(=O)C(OC(C)=O)c1ccccc1)[O]C(=O)C(OC(C)=O)c1ccccc1 (stereo not given) as the compound, how does the growth inhibition read?
Answer: Its growth inhibition is 49%.

Question: For Cc1ccc2ccc(O)cc2c1, which growth inhibition is on record?
Answer: The growth inhibition was -21%.

same assay, conditions: S. cerevisiae mgt1 mutant growth inhibition; at 100.0 µM; stronger effect = higher value

Question: Which growth inhibition does the source give for Cc1cccc2c(C(O)CBr)cc(-c3ccc(Cl)cc3)nc12 (stereo not given) here?
Answer: The growth inhibition was 92% (active).

Question: With CN(C)C[C@H]1CC[C@@H](CN(C)C)C1=O as the compound, how does the growth inhibition read?
Answer: The growth inhibition was 43%.

Question: With CC1=C(SCCO)C(=O)c2ccccc2C1=O as the compound, how does the growth inhibition read?
Answer: Its growth inhibition is 6%.

Question: Which growth inhibition does the source give for COC(=O)CCNc1c2ccccc2nc2cccc([N+](=O)[O-])c12 here?
Answer: The growth inhibition was 97% (active).

Question: Which growth inhibition does the source give for CC(/C=C/c1ccc2c(c1)OCO2)[N+](=O)[O-] (stereo not given) here?
Answer: The growth inhibition was 99% (active).

Question: With COC(=O)C1=C(C)NC(C)=C(C(=O)OCCCN2CCC(c3ccccc3)(c3ccccc3)CC2)C1c1cccc([N+](=O)[O-])c1 (stereo not given) as the compound, how does the growth inhibition read?
Answer: The growth inhibition was 93% (active).

Question: With CCOC(=O)c1cnc2c(C(F)(F)F)cccc2c1N=[N+]=[N-] as the compound, how does the growth inhibition read?
Answer: The growth inhibition was 93% (active).

Question: For O=[N+]([O-])c1cc2no[n+]([O-])c2cc1N1CCCCC1, which growth inhibition is on record?
Answer: Its growth inhibition is 98% (active).

Question: With COC(=O)c1ccc(NCC2=CC(=O)C=CC2=O)cc1O as the compound, how does the growth inhibition read?
Answer: Its growth inhibition is 91% (active).

Question: For CCCCCCCCNC(=O)C1=C(C)NC(C)=C(C(=O)NCCCCCCCC)C1, which growth inhibition is on record?
Answer: The growth inhibition was 4%.

Question: Which growth inhibition does the source give for S=C(Nc1ccc(Cl)c(Cl)c1)SCc1ccc2c(c1)OCO2 here?
Answer: The growth inhibition was 97% (active).

Question: For O=S(=O)(CCCl)c1ccccc1Cl, which growth inhibition is on record?
Answer: Its growth inhibition is 98% (active).

Question: For Nc1ccccc1CC(O)C(=O)O (stereo not given), which growth inhibition is on record?
Answer: The growth inhibition was 95% (active).

Question: With CN(C)c1ccc(Sc2ccc3nc(N)nc(N)c3c2)cc1 as the compound, how does the growth inhibition read?
Answer: The growth inhibition was 7%.

Question: For CC(C)C1=CCC2C(=C1)CCC1C(C)(C(=O)O)CCCC21C (stereo not given) (tested in a mixture with another compound), which growth inhibition is on record?
Answer: Its growth inhibition is 94% (active).

Question: With Cc1ccc(S(=O)(=O)Oc2cc(Cl)c(Cl)cc2Cl)cc1 as the compound, how does the growth inhibition read?
Answer: The growth inhibition was -8%.

Question: With CSC(=S)Nc1cc(C)ccn1 as the compound, how does the growth inhibition read?
Answer: The growth inhibition was 76% (active).

Question: With CC(C)c1cc(C(C)C)c(O)c(C([O-])[O-])c1.CC(C)c1cc(C(C)C)c(O)c(C([O-])[O-])c1.CC(C)c1cc(C(C)C)c(O)c(C([OH2+])[OH2+])c1.CC(C)c1cc(C(C)C)c(O)c(C([OH2+])[OH2+])c1.[Cu+2].[Cu+2].[OH3+].[OH3+] as the compound, how does the growth inhibition read?
Answer: Its growth inhibition is 91% (active).

Question: Which growth inhibition does the source give for Cc1cc(I)ccc1N here?
Answer: The growth inhibition was 85% (active).

Question: Which growth inhibition does the source give for CC(Br)C(=O)c1ccc2cc(Br)c3ccccc3c2c1 (stereo not given) here?
Answer: The growth inhibition was 5%.

Question: Which growth inhibition does the source give for O=C(Nc1ccccc1)OCCc1ccc(Cl)c(Cl)c1 here?
Answer: Its growth inhibition is 37%.

Question: With O=Cc1cccc2ccc3ccccc3c12 as the compound, how does the growth inhibition read?
Answer: The growth inhibition was 98% (active).

Question: For O=[N+]([O-])CC(SCc1ccccc1)c1ccc2c(c1)OCO2 (stereo not given), which growth inhibition is on record?
Answer: The growth inhibition was 97% (active).

Question: Which growth inhibition does the source give for CC1(Cl)CC(O)C2(CC1Br)C1(C)OC1C1OC1(Br)C2(C)C (stereo not given) here?
Answer: The growth inhibition was 98% (active).

Question: For Cc1cc(O)cc(O)c1N=Nc1ccc([N+](=O)[O-])cc1, which growth inhibition is on record?
Answer: Its growth inhibition is 64%.

Question: Which growth inhibition does the source give for CCCCCCCCCCCCCC[N+](C)(CC(=O)[O-])Cc1ccccc1 (stereo not given) here?
Answer: The growth inhibition was 99% (active).

Question: Which growth inhibition does the source give for CC1=NN(c2cccc(Cl)c2)C(=O)C1 here?
Answer: Its growth inhibition is 63%.

Question: Which growth inhibition does the source give for CC(=O)OCc1ccc(O)c(C=O)c1 here?
Answer: Its growth inhibition is 25%.

Question: For Cc1ccc2ccc3cccc4ccc1c2c34, which growth inhibition is on record?
Answer: The growth inhibition was 18%.

Question: For Cc1nc(-[n+]2nc(-c3ccncc3)nn2-c2ccccc2)sc1C, which growth inhibition is on record?
Answer: Its growth inhibition is 78% (active).

Question: Which growth inhibition does the source give for C(CCSC1=NCCN1)CSC1=NCCN1 (tested in a mixture with another compound) here?
Answer: The growth inhibition was 98% (active).

Question: With CCCCCCCCCCC(=O)Cl as the compound, how does the growth inhibition read?
Answer: The growth inhibition was 85% (active).

Question: Which growth inhibition does the source give for COC1C=COC2(C)Oc3c(C)c(O)c4c(c3C2=O)/C(=N/C2CCC(O)OC2C)C=C(NC(=O)/C(C)=C\C(=O)C2CC2C(O)C(C)C(O)C(C)C(OC(C)=O)C1C)C4=O (stereo not given) here?
Answer: Its growth inhibition is 80% (active).

Question: Which growth inhibition does the source give for S=c1[nH]nc(Nc2ccc(Cl)cc2)s1 here?
Answer: The growth inhibition was 19%.

Question: With O=C1CSC(/C=C/c2ccccc2)N1c1ccc(-c2ccc(-n3c(-c4ccccc4)nc4ccccc4c3=O)cc2)cc1 (stereo not given) as the compound, how does the growth inhibition read?
Answer: Its growth inhibition is 81% (active).

Question: Which growth inhibition does the source give for O=C1C=CC(=O)N1c1ccc2c(c1)Cc1cc(NC(=O)C(F)(F)F)ccc1-2 here?
Answer: Its growth inhibition is 77% (active).

Question: For Brc1ccc(-c2cc3c(cc2C2SCCS2)OCO3)cc1, which growth inhibition is on record?
Answer: The growth inhibition was 50%.

Question: With Oc1ccc2ccccc2c1C(c1ccc(Cl)cc1)c1c(O)ccc2ccccc12 as the compound, how does the growth inhibition read?
Answer: Its growth inhibition is 88% (active).

Question: For C[CH2][Sn]([CH2]C)([O]C(=O)C(OC(C)=O)c1ccccc1)[O]C(=O)C(OC(C)=O)c1ccccc1 (stereo not given), which growth inhibition is on record?
Answer: The growth inhibition was 93% (active).

Question: With Cc1ccc2ccc(O)cc2c1 as the compound, how does the growth inhibition read?
Answer: The growth inhibition was 50%.
